The sample as a whole holds a higher share of hits than the screen did.
KDM5B inhibitor: Primary screen for KDM5B Histone Demethylases FDH-coupled qHTS; KDM5B demethylase, FDH-coupled NADH fluorescence (FDH is formaldehyde dehydrogenase); Potency, µM (top dose mostly 57.7 µM), usual class: inhibitors; 220,000 compounds, 2.6% hits; AID 1347165, 2019; active = well fitted inhibition curve with a large enough effect; also: nearly all actives have a fitted effect of over 70% in size
Target sequence (Q9UGL1 whole entry, looked up): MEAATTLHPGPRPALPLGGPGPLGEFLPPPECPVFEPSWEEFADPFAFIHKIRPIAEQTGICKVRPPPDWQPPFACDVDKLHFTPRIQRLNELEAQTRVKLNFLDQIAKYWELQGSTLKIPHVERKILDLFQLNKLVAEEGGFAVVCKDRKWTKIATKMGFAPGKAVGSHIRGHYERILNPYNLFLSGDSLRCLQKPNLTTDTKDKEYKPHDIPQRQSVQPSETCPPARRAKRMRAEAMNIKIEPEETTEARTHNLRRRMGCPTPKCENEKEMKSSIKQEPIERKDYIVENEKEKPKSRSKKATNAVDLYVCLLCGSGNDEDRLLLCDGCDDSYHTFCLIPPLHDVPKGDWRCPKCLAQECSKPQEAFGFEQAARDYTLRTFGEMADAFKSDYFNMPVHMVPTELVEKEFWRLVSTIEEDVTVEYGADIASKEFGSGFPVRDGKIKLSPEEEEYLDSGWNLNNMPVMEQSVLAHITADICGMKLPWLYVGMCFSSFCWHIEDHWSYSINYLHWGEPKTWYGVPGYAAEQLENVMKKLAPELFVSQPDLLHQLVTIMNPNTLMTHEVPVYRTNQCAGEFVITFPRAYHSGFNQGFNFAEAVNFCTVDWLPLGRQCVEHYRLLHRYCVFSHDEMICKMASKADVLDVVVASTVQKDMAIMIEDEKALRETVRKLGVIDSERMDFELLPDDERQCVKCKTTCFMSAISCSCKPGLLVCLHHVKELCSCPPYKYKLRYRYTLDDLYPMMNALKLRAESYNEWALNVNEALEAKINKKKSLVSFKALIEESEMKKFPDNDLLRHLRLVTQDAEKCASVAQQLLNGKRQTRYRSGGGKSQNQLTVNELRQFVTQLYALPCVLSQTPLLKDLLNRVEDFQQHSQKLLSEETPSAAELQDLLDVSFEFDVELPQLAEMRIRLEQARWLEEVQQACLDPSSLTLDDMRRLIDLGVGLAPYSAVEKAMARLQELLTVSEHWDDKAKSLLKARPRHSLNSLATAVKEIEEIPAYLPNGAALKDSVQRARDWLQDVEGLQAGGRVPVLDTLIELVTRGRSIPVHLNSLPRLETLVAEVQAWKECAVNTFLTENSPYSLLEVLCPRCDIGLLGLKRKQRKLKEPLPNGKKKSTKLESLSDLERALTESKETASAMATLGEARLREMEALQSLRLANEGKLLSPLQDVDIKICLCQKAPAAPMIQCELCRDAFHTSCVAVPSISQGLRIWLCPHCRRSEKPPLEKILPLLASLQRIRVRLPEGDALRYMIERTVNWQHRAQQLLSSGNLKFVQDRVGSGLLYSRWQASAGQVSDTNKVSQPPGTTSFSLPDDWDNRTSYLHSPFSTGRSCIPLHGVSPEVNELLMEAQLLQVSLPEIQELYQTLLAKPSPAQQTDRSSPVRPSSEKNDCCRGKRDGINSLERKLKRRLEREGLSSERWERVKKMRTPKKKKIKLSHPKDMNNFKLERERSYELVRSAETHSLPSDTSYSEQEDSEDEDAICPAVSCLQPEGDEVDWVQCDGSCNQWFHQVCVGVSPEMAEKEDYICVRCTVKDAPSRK
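qHTS format, multiple compound concentrations. Buffer 50 mM HEPES pH 7.5/0.01% Tween-20; 200 nM KDM5BΔAP final; 10 min compound preincubation; substrate-mix levels 12.5 µM peptide, 25 µM α-KG, 0.25 mM NAD⁺; 30 min RT; ΔRFU.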
Numbers stand for hits.

CCc1ccc(CN2CCC(Oc3ccc(C(=O)NCCOC)cc3Cl)CC2)o1 was read as KDM5B inhibitor inactive.
O=C(CCc1nnc2ccc(NCc3ccc4c(c3)OCO4)nn12)N1CCc2ccccc2C1 was read as KDM5B inhibitor inactive.
CN1CCCC12Cc1ccccc1CN(S(=O)(=O)c1ccccc1)C2 (centres undefined) was read as KDM5B inhibitor inactive.
Screening N#CCCN(C(=O)COC(=O)c1cc(Cl)ccc1[N+](=O)[O-])c1cccc(C(F)(F)F)c1 returned KDM5B inhibitor inactive.
C/C(=N\NC(=O)C1CC1)c1ccncc1 was read as KDM5B inhibitor inactive.
CC1(COc2ccccc2)COc2ccc(C(=O)NCCc3ccccn3)cc2N1 (centres undefined) was read as KDM5B inhibitor 32µM.
Screening CN(C)C(=O)c1ccc2c(c1)N(C)C(CC(=O)NC1(CO)CCCCC1)CO2 (centres undefined) returned KDM5B inhibitor inactive.
For Cc1ncsc1CN1CCCCC1c1nc(CCOCC2CC2)no1 (centres undefined) the results were KDM5B inhibitor 17.8µM.
Screening O=C(NC1CCCCC1)c1ccc2c(c1)N(Cc1ccccc1)C(=O)c1ccccc1S2 returned KDM5B inhibitor inactive.
`COc1ccc(-c2nc(CNC(=O)Nc3ccc(C)cc3Cl)c(C)o2)cc1` gave KDM5B inhibitor inactive.
Screening COc1cc2cc(CN3CCC[C@@H]3CO)c(-c3cccc(Cl)c3)nc2cc1OC returned KDM5B inhibitor 25µM.
For Brc1ccc(-c2ccnc3nc(C4CCCO4)nn23)s1 (centres undefined) the results were KDM5B inhibitor inactive.
Screening O=C(CSc1nc2nc[nH]c2c(=O)[nH]1)c1ccc(F)cc1 returned KDM5B inhibitor inactive.
CCc1ccccc1N(C)S(=O)(=O)c1ccc(/C=C\c2onc(C)c2NC(=O)C2CC2)cc1 was read as KDM5B inhibitor inactive.
For Cn1cccc1CN1CCC(N2CCOC2=O)CC1 the results were KDM5B inhibitor 89µM.
Screening C=CCNc1nc(-c2ccc3c(c2)C(C)C(=O)N3)cs1 (centres undefined) returned KDM5B inhibitor inactive.
For CC(O)CNc1nc2c(c(=O)n(Cc3ccccc3Cl)c(=O)n2C)n1C (centres undefined) the results were KDM5B inhibitor inactive.
Screening N#Cc1ccc(C(=O)NCCc2cccnc2)cc1 returned KDM5B inhibitor inactive.
Screening Cc1ccc(NC(=O)N2CCCC(Cn3c(C4CC4)nc4cccnc43)C2)cc1F (centres undefined) returned KDM5B inhibitor inactive.
Screening CCc1ccccc1OCC(=O)c1ccc2c(c1)N(CCCC(=O)NCCOC)C(=O)CO2 returned KDM5B inhibitor inactive.
Screening COc1c(N)ccnc1-c1cccc(CN2CCOCC2)c1 returned KDM5B inhibitor inactive.
Cc1noc(C)c1-c1cccc(CCOc2cnc3c(ccn3CC(=O)O)c2)c1 was read as KDM5B inhibitor 40µM.
For Cc1ccc(C(=O)/C=C/c2cc(C)ccc2C)cc1 the results were KDM5B inhibitor inactive.
Screening O=C([C@@H]1C[C@H](Oc2ccccc2)CN1C(=O)C1CCCC1)N1CCCC1 returned KDM5B inhibitor inactive.
CCCCN(C)C(=O)c1cn2ccnc(-c3ccccc3)c2n1 was read as KDM5B inhibitor inactive.
`CS(=O)(=O)Oc1ccc2c(=O)c(Oc3ccccc3Br)c(C(F)(F)F)oc2c1` gave KDM5B inhibitor inactive.
O=C(OCC(=O)N1CCOCC1)c1ccc2ccccc2n1 was read as KDM5B inhibitor inactive.
Screening CCCNC(=O)c1ccc(Oc2nccnc2Sc2ccccc2)cc1 returned KDM5B inhibitor inactive.
For Cc1ccc(-c2cc(C(=O)O)c3ccccc3n2)o1 the results were KDM5B inhibitor inactive.
`O=C1NC(CCc2ccccc2)C(=O)N1Cc1coc(-c2cccc(F)c2)n1` (centres undefined) gave KDM5B inhibitor inactive.
Screening CCn1cc(S(=O)(=O)NCC2COc3ccccc3C2)c(C)n1 (centres undefined) returned KDM5B inhibitor inactive.
For COCCN(C)C(=O)C(C)(C)Oc1nn(Cc2cccnc2)c2ccc(COC)cc12 the results were KDM5B inhibitor inactive.
C[C@@H]1C(=O)O[C@H]2[C@H]1CC[C@@]1(C)Cc3sc(NCCc4ccccn4)nc3[C@@H](C)[C@H]21 was read as KDM5B inhibitor inactive.
Screening CCc1cccc2c(C(CC(=O)NCc3ccco3)c3ccc(C)cc3)c[nH]c12 (centres undefined) returned KDM5B inhibitor 28µM.
`CN(C)C[C@@H]1CN(c2ccccn2)C[C@H]1NC(=O)c1ccoc1` gave KDM5B inhibitor 28.2µM.
`O=C(O)CNCc1cccnc1` gave KDM5B inhibitor inactive.
For O=C(C1CCCN1c1nc2ncccc2o1)N1CCOCC1 (centres undefined) the results were KDM5B inhibitor 28.2µM.
Cc1ccsc1/C=C1\Oc2cc(OS(C)(=O)=O)ccc2C1=O was read as KDM5B inhibitor inactive.
For CCCC(=O)Nc1ccc(CNCc2cccnc2)cc1 the results were KDM5B inhibitor inactive.
Screening CS(=O)(=O)Cc1cccc(C(=O)NC(Cc2ccccc2)c2ccccc2)c1 (centres undefined) returned KDM5B inhibitor inactive.
Screening CN(C)c1ccc(NC(=O)c2cc(C(C)(C)C)cc(C(C)(C)C)c2)cc1 returned KDM5B inhibitor inactive.
Cc1ccc(C)c(C(C)NC(=O)Nc2ccccc2Br)c1 (centres undefined) was read as KDM5B inhibitor inactive.
For Cc1cc(N2CCOCC2)nc(Nc2ccc(NC(=O)c3ccccc3)cc2)n1 the results were KDM5B inhibitor inactive.
COc1ccccc1-c1nc(C(=O)N(C)C)n2ccncc12 was read as KDM5B inhibitor 100µM.
For C[S+](=O)([O-])N1CC2(CCN(C(=O)CCC(=O)O)C2)Cc2ccccc21 (centres undefined) the results were KDM5B inhibitor 40µM.
CCCCNC(=S)N/N=C1/CC(C)CC(C)(C)C1 (centres undefined) was read as KDM5B inhibitor inactive.
For O=C(O)CCc1conc1-c1cccc(F)c1 the results were KDM5B inhibitor inactive.
Screening CCOC(=O)CCNC(=O)NCCC1CCN(C(=O)Nc2cccc(Cl)c2)CC1 returned KDM5B inhibitor inactive.
Screening COc1ccc(C(=O)Nc2ccc3n(c2=O)C[C@H]2C[C@@H]3CN(C(=O)CCCC(=O)O)C2)cc1 returned KDM5B inhibitor inactive.
CCC(=O)Nc1cc(C)ccc1NC(=O)c1cccs1 was read as KDM5B inhibitor inactive.
CC(=O)N1CCCN(C(=O)c2ccc3c(c2)NC(C)(COc2cccnc2)CO3)CC1 (centres undefined) was read as KDM5B inhibitor inactive.
For N#CC1CCN(C(=O)C2CCCN(c3nc4ncccc4o3)C2)CC1 (centres undefined) the results were KDM5B inhibitor 32µM.
Screening COc1cccc2cc(C(=O)Nc3ccccc3O)c(=O)oc12 returned KDM5B inhibitor inactive.
COc1cc2c(cc1OC)C(c1ccc(Cl)cc1)=NCC2 was read as KDM5B inhibitor inactive.
Screening O=[S+]([O-])(c1ccc(Cl)cc1)c1nnn2c1nc(NC1CC1)c1ccccc12 returned KDM5B inhibitor inactive.
For CC(=O)c1ccc(NC(=O)Cc2ccc3c(c2)CCC3)cc1 the results were KDM5B inhibitor inactive.
CN(C(=O)Nc1cccc(Cl)c1)C(c1ccc(Cl)cc1)c1nccn1C (centres undefined) was read as KDM5B inhibitor inactive.
COCCn1c(=O)c2c(n1Cc1ccccc1)CN(Cc1cccc(C)n1)CC2 was read as KDM5B inhibitor 35µM.
Screening COc1cccc(CN2Cc3nc(-c4cccc(NC(C)=O)c4)ccc3OCC2=O)c1 returned KDM5B inhibitor inactive.

High-throughput results from PubChem.
